Laboratory results taken from ChEMBL document CHEMBL4513216, “Probing the Open Global Health Chemical Diversity Library for Multistage-Active Starting Points for Next-Generation Antimalarials” (ACS Infect Dis, 2020).
In all, about 69,000 compounds went through this assay and about 8,600 (12%) showed an effect of 50% or more. The full list was thinned out, with strong results kept by preference.

What follows are compounds tested on Plasmodium berghei (assay: Screen against P. berghei liver stage (PbLuc), transformed with Luciferase, at 10uM). Details: tested at 10 uM.
Assay type: functional, HepG2

In order of rising INHIBITION:
1. CN(Cc1cc(Br)cn1C)C(=O)Cc1cccnc1  -91.4%
2. CCOCCNC(=O)c1cccc(Cn2nc(C)cc2C)c1  -89.3%
3. CN(Cc1cc(Br)cn1C)C(=O)c1ccsc1  -82.2%
4. Cn1ncnc1NCc1ccc(F)cc1  -42.8%
5. Cn1ccnc1CN1CCC(F)(F)C2(CCN(c3cnccn3)C2)C1 (configuration not stated)  -38.9%
6. O=C(CSc1ccccn1)N1C[C@@H]2CC[C@H]1CN(Cc1cscn1)C2  -38.9%
7. COCCNS(=O)(=O)c1c(C)sc2ccccc12  -35%
8. O=C(Nc1ccccn1)c1csc(NC2CCCC2)n1  -32.8%
9. Cn1ncc2cnn(CC(O)COCc3ccccc3Cl)c2c1=O (configuration not stated)  -30.1%
10. CC(C)CCNc1nc(C(=O)NC2CC2)cs1  -30%
11. Cc1cnn(C2CCCN(C(=O)CCCOc3ccccc3F)C2)c1 (configuration not stated)  -27.8%
12. Cc1cccc(NC(=O)c2csc(NCC(C)C)n2)n1  -27.5%
13. O=S(=O)(C1CC1)N1CCOCC2(CCN(c3ccccn3)C2)C1 (configuration not stated)  -26.1%
14. Cc1ncsc1-c1nnc(C2CCN(CC3CCCCC3)CC2)o1  -18.4%
15. CCC(=O)N1CCC2(CC1)CN(CCO)Cc1ccccc12  -16.2%
16. O=C(c1ccccn1)N1CCc2ncc(Cn3cccn3)n2CC1  -14.2%
17. CC(C)(C)n1ncc2c1NC(=O)CC2c1ccc(C(=O)O)cc1 (configuration not stated)  -12.2%
18. O=C1CCN(C(=O)NCCCc2ccc(Cl)cc2Cl)CCN1  -12.1%
19. Fc1cccc(CN2CCC(c3noc(-c4cnccn4)n3)CC2)c1F  -11.4%
20. Cc1ccc(CN2CC[C@@H](NC(=O)c3cccnc3)[C@H](O)C2)s1  -10.9%
21. Cc1cc(=O)n2ncnc2n1CC(O)c1cc(F)ccc1F (configuration not stated)  -4.74%
22. Cc1ccc(N(CCC#N)C(=O)CN2CCCC2c2cccs2)cc1 (configuration not stated)  -3.48%
23. Cc1cc(CN(C)CCC(O)c2ccccc2)nn1C (configuration not stated)  -3.3%
24. N#CCCN(C(=O)CN1CCCC1c1ccsc1)c1ccccc1 (configuration not stated)  -2.95%
25. COc1ccc(-c2ccccc2CCN)c(OC)c1  -2.9%
26. CNS(=O)(=O)CC(=O)N(Cc1ccsc1)c1ccccc1  -2.69%
27. COc1ccccc1C(=O)NCCCN1CCCC1C(=O)N(C)C (configuration not stated)  -1.85%
28. Cc1cnc(NC(=O)N2CCCC2)s1  -1.58%
29. COc1ccc(CC2(C(=O)O)CCN(c3nc(C)ncc3C)CC2)cc1  -1.25%
30. CS(=O)(=O)N1CCC2(CC1)NCCn1c(-c3ccccc3)cnc12  -0.554%
31. CN1CCC(Cc2noc(-c3cccc(Oc4ncccn4)c3)n2)CC1  -0.529%
32. Cc1cc2n(n1)[C@@H](C(F)(F)F)C[C@@H](C1CCCN(C(=O)C(C)C)C1)N2 (some centres not stated)  1.5%
33. Cc1cc(=O)n2ncnc2n1CC(O)c1ccccc1Cl (configuration not stated)  2.37%
34. Cc1ccc(N(CCC#N)C(=O)CN2CCCC2c2ccsc2)cc1 (configuration not stated)  3.45%
35. COc1ccc(CN2C[C@H]3CC[C@@H](C2)N(S(=O)(=O)C2CC2)C3)cc1  4.52%
36. CCCc1nc(CN2CCCC(c3noc(C4CC4)n3)C2)no1 (configuration not stated)  4.71%
37. CC(C)NC(=O)N1CCN(CCn2cccn2)c2ncccc2C1  5.89%
38. Cc1cc(C)cc(N(CCC#N)C(=O)CN2CCCC2c2cccs2)c1 (configuration not stated)  6.54%
39. CC(C)c1nc2c(n1C)CCN(Cc1cccc(OCC(N)=O)c1)C2  7.08%
40. CN(C)c1nccnc1C1CCCN(c2cnccn2)C1 (configuration not stated)  7.75%
41. CCC(C)(NCC(=O)Nc1ccccc1)c1nc(C)cs1 (configuration not stated)  9.3%
42. CCC(CCNC(=O)c1cc(C2CC2)nc2c1cnn2C)n1cccn1 (configuration not stated)  9.55%
43. COc1cccc(N2CCN(C(=O)c3noc4c3CCCCC4)CC2)c1  10.1%
44. CCc1nc(C2CCCN2Cc2ncc(C)c(OC)c2C)no1 (configuration not stated)  11.4%
45. Cc1ccc(S(=O)(=O)N2CCCC(c3n[nH]cc3C(=O)N(C)C)C2)cc1 (configuration not stated)  11.8%
46. CCC(C)(NCC(=O)Nc1nc(C)cs1)c1nc(C)cs1 (configuration not stated)  12.2%
47. COc1cccc(N2CCN(C(=O)c3noc4c3CCCC4)CC2)c1  12.6%
48. CCc1oc2ccc(NS(C)(=O)=O)cc2c1C(=O)OC  12.8%
49. Cc1ccc(C(=O)NCCCN(C)S(C)(=O)=O)cc1-n1cccc1  12.9%
50. CS(=O)(=O)NCCCNC(=O)c1cccc(-n2cccc2)c1  13.4%
51. COCC(C)N1CCc2onc(-c3ccc(F)c(F)c3)c2C1 (configuration not stated)  16.7%
52. Cc1cccc2c1ccn2CCC(=O)O  17.6%
53. CN1CCN(c2cc(CNC(=O)c3cccnc3O)ccn2)CC1  18.36%
54. O=C(c1cccs1)N1CC[C@@H](N2CCOCC2)[C@@H]1Cc1ccccc1  19.4%
55. Cc1c(CC(C#N)C(=O)Nc2cccc(O)c2)cnn1C (configuration not stated)  20.4%
56. CCSc1ccc(C(=O)N2CCCCC2C(=O)N2CCCC2)cn1 (configuration not stated)  20.4%
57. FC(F)(F)COc1ccc(CSCc2ccon2)cn1  24%
58. CC(=O)N(Cc1ccsc1)c1ccccc1  24.2%
59. CCn1c(CN(C)C)nnc1C1CCN(Cc2cccc(F)c2F)CC1  25%
60. CCN(CC)C(=O)CCCNC(=O)c1csc(NC2CC2)n1  28%
61. Cc1ncsc1-c1nnc(C2CCN(Cc3ccccc3Cl)CC2)o1  29.3%
62. Cc1cc(=O)n2ncnc2n1CC(O)c1cc(Cl)ccc1Cl (configuration not stated)  29.8%
63. CC(C)NC(=O)CC1COC2(CCN(Cc3cccs3)CC2)C1 (configuration not stated)  29.9%
64. Cc1occc1C(=O)N1C[C@H]2CCCC(OCc3cccnc3)[C@H]2C1 (some centres not stated)  30.3%
65. COc1ccc(-c2cc(CN)ccc2F)c(OC)c1OC  30.9%
66. CS(=O)(=O)CC(=O)N1C[C@H]2CCC[C@@]2(COCc2ccncc2)C1  31.2%
67. Cc1cnc(N2CCc3onc(COc4cccnc4)c3C2)nc1  32.1%
68. CC(C)c1nc(O)c2nnn(C[C@H]3CCCN(Cc4ccsc4)C3)c2n1  32.3%
69. Cc1cc(=O)n2ncnc2n1CC(O)c1ccccc1F (configuration not stated)  33%
70. O=C(NC[C@H]1C[C@@H]2CCN1C[C@@H]2CN1CCCCC1)Nc1ccsc1  33.2%
71. CC(C)Oc1ccc(Cl)c(C(=O)N2CCN(CCO)CC2)n1  33.3%
72. O=C(CC1CC1)NCc1cn2c(n1)CN(Cc1nccs1)CC2  33.4%
73. COc1cccc(-c2n[nH]cc2-c2nc(CN3CCCC3)no2)c1  34%
74. O=C(CCn1ccc2cc(Br)ccc21)/N=c1\[nH]nc(C2CCCO2)s1 (configuration not stated)  35.1%
75. Cc1cnc(C(=O)N2C[C@@H](NS(C)(=O)=O)[C@@H]3OCCC[C@@H]32)cn1  35.7%
76. CCc1nc(CN(C(C)=O)C2CCN(CCc3cccs3)C2)no1 (configuration not stated)  36.1%
77. COc1cccc(-c2cnc3n2CCC32CCN(S(C)(=O)=O)CC2)c1  39.3%
78. CC(C)Cc1cc(CN2C[C@@H]3CC[C@H]2CN(Cc2cscn2)C3)n[nH]1  39.9%
79. CC(NC(=O)Nc1nccs1)C(=O)NC1CCCC1 (configuration not stated)  40.2%
80. CC(C)c1ccc(N2CCc3onc(-c4ccc(F)c(F)c4)c3C2)nn1  40.3%
81. Cc1nc(CSCc2ccc(OCC(F)(F)F)nc2)no1  40.7%
82. O=C(NC[C@H]1C[C@@H]2CCN1C[C@@H]2CN1CCOCC1)Nc1ccsc1  41.1%
83. O=C(CCC1CCN(C2CCSCC2)CC1)NCC1CCCO1 (configuration not stated)  42.1%
84. CCN1CCN(C2CCN(Cc3nc(C)c(C)o3)CC2)C1=O  44.1%
85. COc1ccc(CC(=O)N2CCC[C@@H](N)[C@@H]2c2ccccc2F)cc1  44.8%
86. CN(Cc1cc(Br)cn1C)C(=O)Cc1cccc(O)c1  50.8%
87. COc1ccc(-c2ccccc2CCN)c(OC)c1OC  50.8%
88. Cc1ccc(C(=O)NCCCNS(C)(=O)=O)cc1-n1cccc1  51.3%
89. CC(C)S(=O)(=O)CC(=O)N(Cc1ccsc1)c1ccccc1  54.4%
90. Cc1ncsc1-c1nnc(C2CCN(Cc3cccc(F)c3F)CC2)o1  54.5%
91. Cc1cc(=O)n2ncnc2n1CC(O)COCc1ccccc1Cl (configuration not stated)  55.4%
92. Cc1nnc(CSCc2ccc(OCC(F)(F)F)nc2)o1  56%
93. COc1ccc(-c2cnc3n2CCNC32CCN(S(C)(=O)=O)CC2)cc1  57.1%
94. Cc1cc(=O)n2ncnc2n1CC(O)c1ccc(F)cc1F (configuration not stated)  57.6%
95. Cc1ncsc1-c1nnc(C2CCN(Cc3ccccc3F)CC2)o1  59%
96. COc1cccc(-c2n[nH]cc2-c2nc(CC3CCN(C)CC3)no2)c1  59.7%
97. Cc1ccc(C2CCCN2CC(=O)N(CCC#N)c2ccccc2)cc1 (configuration not stated)  62.8%
98. Cc1cc(=O)n2ncnc2n1CC(O)c1ccccc1 (configuration not stated)  62.9%
99. N#CCCN(C(=O)CN1CCCC1c1ccccc1Cl)c1ccccc1 (configuration not stated)  67.1%
100. CCC(C)(NCC(=O)NC(C)C)c1nc(C)cs1 (configuration not stated)  76.7%
101. CC1CCN(C[C@H]2CN3CC[C@H]2C[C@@H]3CNC(=O)Nc2ccsc2)CC1  77.7%
102. COc1cccc(-c2noc3c2CN(c2nc(C)ncc2C)CC3)c1  80%
103. O=C(Nc1nccs1)c1csc(NC2CCCC2)n1  80.9%
104. COCc1cc(N2CCc3onc(-c4cccc(OC)c4)c3C2)ncn1  82.2%
105. Cc1cnc(NC(=O)c2csc(NCC(C)C)n2)s1  83.8%
106. COc1cccc(-c2noc3c2CN(c2ncnc4c2CCC4)CC3)c1  89.6%
107. Cc1cnc(NC(=O)c2csc(NC3CCCC3)n2)s1  89.6%
